According to the supplement of paper PMC8047044:

Assays:
Neuro-2a [1] = assay: neurite formation score, plate-normalized to DMSO control mean 5.04 (score (0-8 scale)); higher = more or longer neurites; conditions: 1 µM
Procedure: (§1)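 Neuro-2a mouse neuroblastoma cells in PLL-coated 96-well plates were pre-treated for 1 h in DMEM(+) with each kinase inhibitor at 1 µM, then switched to serum-free DMEM(-) with inhibitor to induce neurite outgrowth and fixed about 2-3 h later. Three blinded observers scored neurite formation from 0 (no neurites) to 8 (long neurites on almost all cells).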

Neuro-2a [2] = assay: as above; conditions: 0.1 µM
Procedure: as §1, with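 “at 0.1” for “at 1”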

SMILES | neurite formation score (Neuro-2a [1]) | neurite formation score (Neuro-2a [2])
Cc1c(CN2CCN(C(=O)[C@H](C)O)CC2)sc2c(N3CCOCC3)nc(-c3cnc(N)nc3)nc12 | 4.21 | 4.42
CC(C)c1cnn2c(NCc3ccccc3)cc(NCCCCCCN)nc12 | 4.57 | 4.88
C#Cc1cccc(Nc2ncnc3cc4c(cc23)OCCOCCOCCO4)c1 [Icotinib] | 4.8 | 5.09
CN(C)C1CCN(C(=O)c2ccc(NC(=O)Nc3ccc(-c4nc(N5CCOCC5)nc(N5CCOCC5)n4)cc3)cc2)CC1 | 4.14 | 3.09
COc1cc2ncnc(Nc3cccc(Cl)c3)c2cc1OC | 3.57 | 5.54
CC(C)(C)c1ccc(S(=O)(=O)/C=C/C#N)cc1 | 4.21 | 4.75
FC(F)(F)c1ccc(/C=C/c2nc(COc3ccc(CCCCn4ccnn4)cc3)co2)cc1 [Mubritinib (TAK 165)] | 4.47 | 4.76
O=C(NC1CCNCC1)c1n[nH]cc1NC(=O)c1c(Cl)cccc1Cl | 5.57 | 5.88
COc1cc(N2CCC(N(C)C)CC2)ccc1Nc1ncc(Cl)c(Nc2ccccc2P(C)(C)=O)n1 | – | 4.38
O=C(Nc1cccc(Nc2ncc(Br)c(NCCc3cnc[nH]3)n2)c1)N1CCCC1 | – | 4.71
CNC(=O)c1cccc(-c2ccc3c(N4CCOC[C@@H]4C)nc(N4CCOC[C@@H]4C)nc3n2)c1 | 4.29 | 4.58
CN1CCN(C2CCN(C(=O)Nc3cc(Oc4ccc(NC(=O)C5(C(=O)Nc6ccc(F)cc6)CC5)c(F)c4)ccn3)CC2)CC1 [Golvatinib (E7050)] | 4.14 | 3.76
CCn1nnc2c(N3CCOCC3)nc(-c3ccc(NC(=O)Nc4ccc(C(=O)N5CCN(C)CC5)cc4)cc3)nc21 | 3.14 | 4.76
